The campaign covered roughly 39,000 compounds. About 3,300 (8.5%) were called active. The sample as a whole holds a higher share of actives than the screen did.

This assay concerns HepG2. Nature of the assay: cytotoxicity call (relative viability < 0.9). The settings on record: 10 µM.
With `CC(C)NC(=O)N[C@@H]1C=C[C@@H](CC(=O)NCCCN(C)C)O[C@@H]1CO`, the cytotoxicity call was “inactive”.
In the case of `CC(N)O.Cc1cc(CC(C)CC(C)(C)C)n(O)c(=O)c1` (stereo not given), the cytotoxicity call was “active”.
For `C[C@@H]1CN([C@@H](C)CO)C(=O)c2cc(NS(=O)(=O)c3ccc(Cl)cc3)ccc2O[C@@H](C)CCCCO[C@H]1CN(C)C(=O)C1CCCCC1`, the cytotoxicity call is “inactive”.
With `CN1CC(=O)NC1=O`, the cytotoxicity call was “inactive”.
As for `C[C@H]1CN([C@@H](C)CO)C(=O)Cc2cc(NC(=O)Nc3ccc(C(F)(F)F)cc3)ccc2O[C@H]1CN(C)Cc1ccncc1`, the cytotoxicity call was “active”.
As for `O=C(CN1CCOCC1)NCC[C@@H]1CC[C@@H](NC(=O)Nc2ccccc2)[C@H](CO)O1`, the cytotoxicity call was “inactive”.
Turning to `C[C@H](CO)N1C[C@H](C)[C@H](CN(C)S(=O)(=O)c2cn(C)cn2)Oc2ccc(NS(=O)(=O)c3ccc(F)cc3)cc2C1=O`, the cytotoxicity call is “inactive”.
Turning to `COCC#Cc1ccc2c(c1)O[C@@H](CN(C)S(=O)(=O)c1ccc(C)cc1)[C@@H](C)CN([C@@H](C)CO)S2(=O)=O`, the cytotoxicity call is “inactive”.
On to `C[C@H]1CN([C@@H](C)CO)C(=O)c2ccccc2-c2ccccc2CO[C@H]1CN(C)C(=O)Nc1cccc(F)c1`, for which the cytotoxicity call is “inactive”.
As for `Cc1noc(C)c1NC(=O)Nc1ccc2c(c1)C(=O)N([C@@H](C)CO)C[C@@H](C)[C@H](CN(C)Cc1ccc(Cl)c(Cl)c1)OCCCC[C@@H](C)O2`, the cytotoxicity call is “active”.
With `CC(C)NC(=O)Nc1ccc2c(c1)C(=O)N([C@H](C)CO)C[C@@H](C)[C@H](CN(C)CC1CCCCC1)OCCCC[C@H](C)O2`, the cytotoxicity call is “inactive”.
The value for `CCCC(=O)Nc1ccc2c(c1)OC[C@H](C)N(Cc1ccc(-c3ccccn3)cc1)C[C@@H](C)[C@H](OC)CN(C)C2=O` was “inactive”; that for `C[C@H]1CN([C@@H](C)CO)S(=O)(=O)c2ccc(C#CCC3CCCC3)cc2O[C@H]1CN(C)C(=O)CN(C)C` was “active”; that for `CN(C)CC#Cc1ccc([C@H]2[C@@H](CO)N3CCCCN(C(=O)CN(C)C)C[C@@H]23)cc1` was “inactive”.
The value for `COc1ccc([Si](C)(C)[C@H]2[C@H](CC(=O)N3CCC[C@H]3CO)O[C@@]3(C(=O)N(Cc4cccc(N5C(=O)COc6ccccc65)c4)c4ccccc43)[C@@H]2C)cc1` was “inactive”.
Consider `C[C@H](CO)N1C[C@H](C)[C@@H](CN(C)CC2CCCCC2)OCc2ccccc2-c2c(n(C)c3ccccc23)C1=O`, for which the cytotoxicity call is “inactive”.
As for `CNC(=O)C(=O)NC[C@H]1CCCN1S(=O)(=O)c1cccs1`, the cytotoxicity call was “inactive”.
As for `C[C@H]1CN([C@@H](C)CO)C(=O)c2cccc(NC(=O)CCCCCC(=O)Nc3ccccc3N)c2O[C@@H]1CN(C)S(=O)(=O)c1cn(C)cn1`, the cytotoxicity call was “inactive”.
For `C[C@H]1CN([C@@H](C)CO)S(=O)(=O)c2ccc(C#Cc3ccccc3F)cc2O[C@@H]1CN(C)C(=O)c1ccc2c(c1)OCO2`, the cytotoxicity call is “inactive”.
For `Cc1ccc(S(=O)(=O)Nc2ccc3c(c2)C(=O)N([C@H](C)CO)C[C@H](C)[C@@H](CN(C)Cc2ccc(C(F)(F)F)cc2)OCCCC[C@H](C)O3)cc1`, the cytotoxicity call is “active”.
As for `CC(C)CNc1nc(=O)cn[nH]1`, the cytotoxicity call was “active”.
Consider `C[C@@H]1CN([C@@H](C)CO)C(=O)c2cc(/C=C/c3ccccc3)cnc2O[C@H]1CN(C)C(=O)CN1CCOCC1`, for which the cytotoxicity call was “inactive”.
As to `C[C@H](CO)N1C[C@H](C)[C@H](CN(C)C(=O)Nc2ccc(C(F)(F)F)cc2)OCCCC[C@H](C)Oc2ccc(NS(=O)(=O)c3cccs3)cc2C1=O`, the cytotoxicity call is “active”.
As for `C[C@H]1CN([C@@H](C)CO)C(=O)c2cc(NS(=O)(=O)c3ccc(F)cc3)ccc2O[C@@H]1CN(C)C(=O)Nc1ccc(C(F)(F)F)cc1`, the cytotoxicity call is “inactive”.
For `COc1ccc2c3c(n(c2c1)C)[C@H](CO)N(C[C@]13CCN(CC1)C(=O)c1ccncc1)C(=O)C1CCOCC1`, the cytotoxicity call is “inactive”.
As for `CC(C)NC(=O)Nc1cccc2c1O[C@H](CN(C)S(=O)(=O)c1ccc(Cl)cc1)[C@@H](C)CN([C@@H](C)CO)C2=O`, the cytotoxicity call was “inactive”.
`COc1ccc(S(=O)(=O)Nc2ccc3c(c2)C(=O)N([C@H](C)CO)C[C@H](C)[C@@H](CN(C)C(=O)Nc2cccc4ccccc24)O3)cc1`: the cytotoxicity call is “inactive”.
On to `Cc1cc(Oc2ccnc3cc(Cl)ccc23)ccc1Cl`, for which the cytotoxicity call is “inactive”.
For the compound `C[C@@H]1CCCCO[C@H](CN(C)Cc2ccc(Cl)c(Cl)c2)[C@@H](C)CN([C@H](C)CO)C(=O)c2cc(NC(=O)C3CCCCC3)ccc2O1`, the cytotoxicity call is “inactive”.
For `CCCNC(=O)N1C[C@@H](O)COC[C@@H]2O[C@@H](CC(=O)NCc3ccncn3)CC[C@H]21`, the cytotoxicity call is “inactive”.
Consider `O=C(C[C@@H]1C[C@H]2c3cc(NC(=O)Nc4ccc(C(F)(F)F)cc4)ccc3O[C@H]2[C@H](CO)O1)NCCc1ccccc1`, for which the cytotoxicity call is “inactive”.
The value for `C[C@H]1CCCCO[C@@H](CN(C)S(=O)(=O)c2cccs2)[C@@H](C)CN([C@@H](C)CO)C(=O)c2cc(NC(=O)Nc3ccc(F)cc3)ccc2O1` was “active”; that for `C[C@@H]1CCCCO[C@H](CN(C)Cc2ccncc2)[C@@H](C)CN([C@@H](C)CO)C(=O)c2cc(NC(=O)Nc3ccc(F)cc3)ccc2O1` was “inactive”.
In the case of `Cc1ccc(S(=O)(=O)Nc2ccc3c(c2)C(=O)N([C@H](C)CO)C[C@H](C)[C@@H](CN(C)Cc2ccc(Oc4ccccc4)cc2)O3)cc1`, the cytotoxicity call is “inactive”.
In the case of `Cc1noc(C)c1S(=O)(=O)N(C)C[C@@H]1Oc2ccc(NS(C)(=O)=O)cc2C(=O)N([C@@H](C)CO)C[C@@H]1C`, the cytotoxicity call was “inactive”.
Turning to `C[C@@H]1CCCCO[C@H](CN(C)C(=O)Nc2ccc3c(c2)OCO3)[C@H](C)CN([C@@H](C)CO)C(=O)c2cc(NC(=O)c3ccncc3)ccc2O1`, the cytotoxicity call is “inactive”.
In the case of `COc1ccc(COC[C@]23NC(=S)N[C@H](c4ccccc4O2)[C@@H]3CO[Si](C)(C)C(C)(C)C)cc1`, the cytotoxicity call is “inactive”.
As to `C=c1cc(C)ccc1=C1NN=C(NC(=O)CC)O1`, the cytotoxicity call was “inactive”.
Regarding `C[C@@H]1CCCCO[C@@H](CN(C)CC2CCCCC2)[C@@H](C)CN([C@@H](C)CO)C(=O)c2cc(NS(=O)(=O)c3ccc(Cl)cc3)ccc2O1`, the cytotoxicity call is “active”.
For the compound `NC[C@H](c1ccco1)N1CCc2ccccc2C1`, the cytotoxicity call is “inactive”.
As for `COc1ccc(S(=O)(=O)N(C)C[C@@H]2OCCCC[C@@H](C)Oc3ccc(NC(=O)Nc4ccccc4)cc3C(=O)N([C@@H](C)CO)C[C@@H]2C)cc1`, the cytotoxicity call was “inactive”.
As to `C[C@H](CO)N1C[C@H](C)[C@@H](CN(C)Cc2cccc(C(=O)O)c2)Oc2ncc(C#CC(C)(C)O)cc2C1=O`, the cytotoxicity call was “inactive”.
Then `CCOc1ccc(CO[C@@H]2O[C@H](CO)[C@@H](O)[C@H](O)[C@H]2NC(C)=O)cc1OC`, with “active”.
The value for `CCCNC(=O)Nc1ccc2c(c1)OC[C@H](C)N(C(=O)C1CCOCC1)C[C@H](C)[C@@H](OC)CN(C)C2=O` was “inactive”; that for `Cc1noc(C)c1NC(=O)N(C)C[C@@H]1Oc2c(NC(=O)Nc3ccc(C(F)(F)F)cc3)cccc2C(=O)N([C@H](C)CO)C[C@H]1C` was “inactive”.

The values above are taken from the antibiotic and cytotoxicity screens of Wong et al. (2023).
